Screening results (PubChem)
SENP8 block-1: blocks the human protease SENP8; AID 2540; actives 1.2% (n = 330,000); purified SENP8, Z-RLRGG-aminoluciferin cleavage, luminescence; inhibition, % at 10 µM; in the data active means inhibition above about 50%
Target sequence (Q96LD8 whole entry, looked up): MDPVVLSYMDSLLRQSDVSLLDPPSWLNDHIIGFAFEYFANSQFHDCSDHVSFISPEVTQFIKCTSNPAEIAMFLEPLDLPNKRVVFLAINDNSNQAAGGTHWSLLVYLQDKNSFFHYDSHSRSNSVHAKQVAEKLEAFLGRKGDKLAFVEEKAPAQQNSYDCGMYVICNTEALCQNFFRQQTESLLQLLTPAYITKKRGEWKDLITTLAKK
SENP8 block-2: SENP8 (human) protease inhibition; recombinant SENP8, Nedd8 substrate fluorescence; inhibition, % at 20 µM; actives 0.64% (n = 360,000); in the data active means inhibition mostly above about 40%, no sharp cut-off; inactive means mostly below about 27%
HSP90 inh: blocks HSP90-mediated luciferase refolding in reticulocyte lysate; actives 0.91% (n = 290,000); inhibition, % at 5.6 µM; AID 1789; Rabbit reticulocyte lysate, luciferase refolding luminescence, 3 h;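 active means inhibition above the screen-wide mean plus 3 SD, computed separately per campaign, cut at about 16% in these data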;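 further: inhibitors lower the luminescence because luciferase stays unfolded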
SENP7 inh: blocks the human protease SENP7. recombinant SENP7, Z-RLRGG-aminoluciferin luminescence, 40 min. inhibition, % at 5 µM. actives 1.5% (n = 330,000). AID 434973;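 active means inhibition above about 50% at the single test dose, limit read from the data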
SENP6 block: blocks the human protease SENP6. Recombinant SENP6 catalytic domain, aminoluciferin luminescence. inhibition, % at 10 µM. actives 1.8% (n = 330,000). Q9GZR1. AID 2599;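 active means inhibition above about 50% at the single tested dose, limit read from the data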
SENP8 conf: confirmation of human SENP8 protease inhibitors | inhibition, % at 12.5 µM | Recombinant SENP8, Z-RLRGG-aminoluciferin luminescence, 60 min | shares compounds with SENP7 inh | actives 40% (n = 6,200);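 active means mean inhibition across replicates above about 50%, limit read from the data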
SENP6 confirm: human SENP6 inhibition, confirmed; shares compounds with SENP7 inh; actives 58% (n = 6,200); inhibition, % at 12.5 µM; recombinant SENP6, Z-RLRGG-aminoluciferin luminescence
SENP7 confirm: human SENP7 inhibition, confirmed. actives 69% (n = 6,200). inhibition, % at 12.5 µM. shares compounds with SENP7 inh. recombinant SENP7, Z-RLRGG-aminoluciferin luminescence, 40 min
Casp3 SENP sel: inhibits human caspase-3 in SENP selectivity test. shares compounds with SENP7 inh. purified caspase-3, Z-DEVD-aminoluciferin luminescence, 60 min. inhibition, % at 12.5 µM. actives 60% (n = 6,200);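 active means mean inhibition above about 50%, limit read from the data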
Target sequence (P42574 28-227 limits assumed): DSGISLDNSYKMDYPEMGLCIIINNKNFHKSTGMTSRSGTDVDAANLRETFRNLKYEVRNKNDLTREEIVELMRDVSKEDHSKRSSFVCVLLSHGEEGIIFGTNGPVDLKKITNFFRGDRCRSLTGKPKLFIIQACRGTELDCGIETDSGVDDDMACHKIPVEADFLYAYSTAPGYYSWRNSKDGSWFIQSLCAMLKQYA
SENP luc ctr: counter-screen for SENP inhibitors: luminescence interference; shares compounds with SENP7 inh; Pre-incubated SENP8/Z-RLRGG-aminoluciferin, luciferase luminescence interference; inhibition, % at 12.5 µM; actives 39% (n = 6,200); AID 488919;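 active means mean inhibition above about 50% when retested at one dose, limit read from the data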
A number is an active result; - = inactive; . = no result given. This is a sample that favours compounds with a hit; in the whole collection about 2.8% have one here.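 How the source made its calls, unless noted: active means mean inhibition above about 50% in the one-dose retest (limit read from the data); inactive means the rest.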

SMILES	SENP8 block-1	SENP8 block-2	HSP90 inh	SENP7 inh	SENP6 block	SENP8 conf	SENP6 confirm	SENP7 confirm	Casp3 SENP sel	SENP luc ctr
O=C1C2CCCN2C(c2ccccc2)N1c1ccc(Cl)cc1 (stereo not given)	-	-	-	-	-	.	.	.	.	.
O=C1Cn2c(nc3ccccc32)-c2ccccc2N1	-	-	-	-	-	.	.	.	.	.
O=C(Cc1c(F)cccc1Cl)Nc1ccc(S(=O)(=O)N2CCOCC2)cc1	-	-	-	-	-	.	.	.	.	.
c1ccc(-c2cnnc(N3CCOCC3)n2)cc1	-	-	-	-	-	.	.	.	.	.
COc1cc(O)sc1C=Nc1ccc(Cl)cc1	82	-	-	91	95	85	87	100	84	57
CCOC(=O)c1cc(-c2cc3ccccc3o2)n[nH]1	-	-	-	54	72	63	61	81	-	-
COc1cccc(-c2nnc(Nc3nc4c(F)cccc4s3)o2)c1	84	-	-	-	90	-	84	-	60	50
Cc1nn(C(C)C(=O)Nc2ccc(Cl)cn2)c(C)c1[N+](=O)[O-] (stereo not given)	-	-	-	80	-	-	-	-	-	-
Cc1occc1C(=O)N/N=C/c1cccs1	62.2	-	-	83.0	66.8	72.4	72.1	91.0	91.4	74.0
Cc1ccc(SCn2nnc3ccccc3c2=O)c(C)c1	-	-	-	-	-	.	.	.	.	.
COc1ccc(CNC(=O)CSc2nnc(C(F)(F)F)n2C)cc1	-	-	-	-	-	.	.	.	.	.
COc1cccc(NC(=O)Nc2ccc3nsnc3c2)c1	-	-	-	-	50	57	52	77	-	54
CCOC(=O)c1ccc(Nc2nc(N)c3cc(OC)c(OC)cc3n2)cc1	73	-	-	97	76	66	78	95	58	64
COc1ccc(-n2c(N)cc(=O)nc2SCC(=O)NC2CCCCC2)cc1	.	-	.	.	.	.	.	.	.	.
CCOC(=O)C1CCN(C(=S)Nc2ccc(CC)cc2)CC1	-	-	-	-	-	.	.	.	.	.
O=C(COc1ccc2c(c1)CCC2)Nc1ccccn1	95	-	.	99	97	97	98	101	97	96
O=C(c1cc(-c2ccc(O)cc2)on1)N1CCCCCC1	-	-	-	-	-	.	.	.	.	.
CC(C)COP(=O)(c1ccc(N(C)C)cc1)C(O)c1ccc(N(C)C)cc1 (stereo not given)	-	-	-	-	-	.	.	.	.	.
COc1ccc(-c2ccc(SC)nn2)cc1	94	-	43	100	95	98	99	102	98	80
O=C(Nc1ccsc1C(=O)O)c1cccc(C(F)(F)F)c1	68.8	-	-	-	74.8	82.1	82.2	92.0	80.0	82.6
O=C(N/N=C\c1cn[nH]c1-c1ccccc1)c1ccc([N+](=O)[O-])cc1	-	-	-	-	-	.	.	.	.	.
CCCCc1ccc(-c2ccc(Br)cc2O)nc1	-	-	-	68	-	-	-	-	-	-
Cc1ccnc(NC(=O)c2ccc3c(c2)NC(=O)C(C)S3)c1 (stereo not given)	-	-	.	-	55.3	-	-	-	-	-
CCOC(=O)c1sc(NC(=S)NC(=O)C2CCCC2)cc1C	-	-	-	-	-	.	.	.	.	.
NC(=S)NN=C1c2cc(Cl)ccc2-c2c1cc(Cl)cc2[N+](=O)[O-]	.	-	.	.	.	.	.	.	.	.
CN1C(=O)c2ccccc2C(C(=O)O)C1c1cccc(Cl)c1 (stereo not given)	-	-	-	-	-	.	.	.	.	.
COc1ccc(-c2nc3n(n2)C(c2ccncc2)C(C(N)=O)=C(C)N3)cc1 (stereo not given)	-	-	-	-	-	.	.	.	.	.
